# Measured values as given in the supplement of paper PMC6897291.
# Tests used:
# RIVA [1] = test: growth inhibition by drug plus 177Lu-lilotomab satetraxetan (1 - RLU/untreated control) (fraction); higher = stronger inhibition; details: 177Lu-lilotomab satetraxetan 0.5 ug/ml
# Procedure, shortened: (§1)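 With or without 18 h pretreatment by a radiolabelled anti-CD37 antibody conjugate (~600 MBq/mg; 0.5 µg/ml RIVA, 1 µg/ml U-2932), RIVA and U-2932 cells were washed and plated at 3,000 cells/well. Pre-printed compound doses were 10/100 nM for RIVA and 10/1,000 nM for U-2932. Growth inhibition uses RealTime-Glo RLU relative to the untreated no-drug wells. The calculation is 1 − RLU/mean of 48 such wells per plate, with reads daily from day 3 after 1 h at 37°C.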
# U-2932 [2] = test: growth inhibition by drug alone (1 - RLU/untreated control) (fraction); higher = stronger inhibition; details: 177Lu-lilotomab satetraxetan 0 ug/ml
# Procedure, shortened: as §1
# RIVA [3] = test: as above; details: 177Lu-lilotomab satetraxetan 0 ug/ml
# Procedure, shortened: as §1
# U-2932 [4] = test: growth inhibition by drug plus 177Lu-lilotomab satetraxetan (1 - RLU/untreated control) (fraction); higher = stronger inhibition; details: 177Lu-lilotomab satetraxetan 1 ug/ml
# Procedure, shortened: as §1
Compound,"growth inhibition by drug plus 177Lu-lilotomab satetraxetan (RIVA [1]; 100 nM, time (day): 5)","growth inhibition by drug plus 177Lu-lilotomab satetraxetan (RIVA [1]; 100 nM, time (day): 6)","growth inhibition by drug alone (U-2932 [2]; 10 nM, time (day): 3)","growth inhibition by drug alone (U-2932 [2]; 10 nM, time (day): 4)","growth inhibition by drug alone (U-2932 [2]; 10 nM, time (day): 5)","growth inhibition by drug alone (U-2932 [2]; 10 nM, time (day): 6)","growth inhibition by drug alone (U-2932 [2]; 1000 nM, time (day): 3)","growth inhibition by drug alone (U-2932 [2]; 1000 nM, time (day): 4)","growth inhibition by drug alone (U-2932 [2]; 1000 nM, time (day): 5)","growth inhibition by drug alone (U-2932 [2]; 1000 nM, time (day): 6)","growth inhibition by drug alone (RIVA [3]; 10 nM, time (day): 3)","growth inhibition by drug alone (RIVA [3]; 10 nM, time (day): 4)","growth inhibition by drug alone (RIVA [3]; 10 nM, time (day): 5)","growth inhibition by drug alone (RIVA [3]; 10 nM, time (day): 6)","growth inhibition by drug alone (RIVA [3]; 100 nM, time (day): 3)","growth inhibition by drug alone (RIVA [3]; 100 nM, time (day): 4)","growth inhibition by drug alone (RIVA [3]; 100 nM, time (day): 5)","growth inhibition by drug alone (RIVA [3]; 100 nM, time (day): 6)","growth inhibition by drug plus 177Lu-lilotomab satetraxetan (U-2932 [4]; 10 nM, time (day): 3)","growth inhibition by drug plus 177Lu-lilotomab satetraxetan (U-2932 [4]; 10 nM, time (day): 4)","growth inhibition by drug plus 177Lu-lilotomab satetraxetan (U-2932 [4]; 10 nM, time (day): 5)","growth inhibition by drug plus 177Lu-lilotomab satetraxetan (U-2932 [4]; 10 nM, time (day): 6)","growth inhibition by drug plus 177Lu-lilotomab satetraxetan (U-2932 [4]; 1000 nM, time (day): 3)","growth inhibition by drug plus 177Lu-lilotomab satetraxetan (U-2932 [4]; 1000 nM, time (day): 4)","growth inhibition by drug plus 177Lu-lilotomab satetraxetan (U-2932 [4]; 1000 nM, time (day): 5)","growth inhibition by drug plus 177Lu-lilotomab satetraxetan (U-2932 [4]; 1000 nM, time (day): 6)","growth inhibition by drug plus 177Lu-lilotomab satetraxetan (RIVA [1]; 10 nM, time (day): 3)","growth inhibition by drug plus 177Lu-lilotomab satetraxetan (RIVA [1]; 10 nM, time (day): 4)","growth inhibition by drug plus 177Lu-lilotomab satetraxetan (RIVA [1]; 10 nM, time (day): 5)","growth inhibition by drug plus 177Lu-lilotomab satetraxetan (RIVA [1]; 10 nM, time (day): 6)","growth inhibition by drug plus 177Lu-lilotomab satetraxetan (RIVA [1]; 100 nM, time (day): 3)","growth inhibition by drug plus 177Lu-lilotomab satetraxetan (RIVA [1]; 100 nM, time (day): 4)"
Cc1ccc(-c2cc(C(F)(F)F)nn2-c2ccc(S(N)(=O)=O)cc2)cc1 [Celecoxib],0.453,0.425,–,–,–,–,–,–,–,–,–,–,–,–,–,–,–,–,–,–,–,–,–,–,–,–,–,–,–,–,–,–
CN1CCN(c2nc(C3=C(c4c[nH]c5ccccc45)C(=O)NC3=O)c3ccccc3n2)CC1 [Sotrastaurin (AEB071)],0.607,0.591,0.186,0.158,0.0846,0.122,0.463,0.616,0.696,0.756,0.214,0.132,0.0773,-0.121,0.163,0.124,0.0507,-0.0643,0.109,0.131,0.175,0.293,0.572,0.709,0.75,0.788,0.535,0.604,0.626,0.628,0.584,0.609
C[C@]1(O)C[C@@H](c2nc(-c3ccc4ccc(-c5ccccc5)nc4c3)c3c(N)nccn32)C1 [Linsitinib (OSI-906)],0.417,0.42,-0.0175,-0.0545,-0.0282,0.0189,-0.0281,-0.0257,-0.0322,0.0723,-0.215,-0.216,-0.261,-0.348,-0.356,-0.307,-0.329,-0.365,-0.0826,-0.0138,0.0354,0.14,-0.09,-0.0306,0.0298,0.223,0.4,0.48,0.495,0.5,0.283,0.4
O=C(NCCCNc1nc(Nc2cccc(NC(=O)N3CCCC3)c2)ncc1I)c1cccs1,0.603,0.64,0.201,0.14,0.0194,0.047,0.0736,0.137,0.35,0.462,0.342,0.272,0.262,0.207,0.339,0.317,0.346,0.36,0.198,0.238,0.304,0.353,0.223,0.302,0.491,0.618,0.795,0.787,0.812,0.838,0.547,0.558
Cc1nc(-c2ccc(OCC(C)C)c(C#N)c2)sc1C(=O)O [Febuxostat (Uloric)],0.463,0.45,0.06,0.0554,0.0252,-0.0354,0.00138,0.0444,-0.00425,-0.214,0.0707,0.00437,-0.101,-0.473,0.158,0.082,0.0362,-0.046,0.0457,0.0731,0.0564,0.0873,-0.0156,0.0704,0.0056,-0.0613,0.368,0.506,0.513,0.525,0.42,0.463
CCN(CC)C(=S)SSC(=S)N(CC)CC [Disulfiram (Antabuse)],0.394,0.386,0.0412,0.0424,-0.018,-0.236,0.981,0.982,0.981,0.981,-0.0278,-0.1,-0.147,-0.282,-0.227,-0.194,-0.203,-0.423,0.000112,0.0295,0.0516,0.0837,0.981,0.983,0.982,0.983,0.402,0.529,0.548,0.549,0.209,0.379
COc1ccc(CNC(=O)Nc2ncc([N+](=O)[O-])s2)cc1,0.489,0.47,-0.00788,-0.00166,0.0195,0.136,0.0779,0.0745,0.0965,0.0679,-0.12,-0.122,-0.158,-0.156,0.108,0.0378,-0.00577,-0.0255,-0.0555,-0.0169,0.0364,0.187,0.116,0.138,0.159,0.289,0.496,0.573,0.599,0.609,0.44,0.479
